Here are results for 15 molecules from ChEMBL document CHEMBL1961873, “Compounds: GSK PKIS; Assays: Nanosyn kinase panel” (2012).

Test [1] concerns the target Rho-associated protein kinase 1 (Homo sapiens) (UniProt Q13464). The conditions noted are these: at 1 µM.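 Further: reported values are mean percent inhibition of ROCK1.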
Test [2] addresses Rho-associated protein kinase 2 (Homo sapiens) (UniProt O75116). As to conditions: at 0.1 µM.
Test [3] has the same target. As to conditions: at 1 µM.
Test [4] addresses Ribosomal protein S6 kinase alpha-1 (Homo sapiens) (UniProt Q15418). The conditions noted are these: at 0.1 µM.
Test [5] shares this target. As to conditions: at 1 µM.
The target in test [6] is Ribosomal protein S6 kinase alpha-3 (Homo sapiens) (UniProt P51812). As to conditions: at 0.1 µM.
Test [7] has the same target. The conditions noted are these: at 1 µM.
Test [8] has as its target Ribosomal protein S6 kinase alpha-2 (Homo sapiens) (UniProt Q15349). The conditions noted are these: at 0.1 µM.
The target is the same in test [9]. The conditions noted are these: at 1 µM.
The target in test [10] is Ribosomal protein S6 kinase alpha-6 (Homo sapiens) (UniProt Q9UK32). The conditions noted are these: at 0.1 µM.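 Further: reported value is the mean inhibition of RSK4, from the GSK PKIS kinase inhibitor screen.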

Values joined by “and” are separate entries in the source; they are usually repeats but may differ in a detail not shown here. Equal entries are not always repeated.

Sequence of Ribosomal protein S6 kinase alpha-1 (Homo sapiens) (Q15418 whole entry): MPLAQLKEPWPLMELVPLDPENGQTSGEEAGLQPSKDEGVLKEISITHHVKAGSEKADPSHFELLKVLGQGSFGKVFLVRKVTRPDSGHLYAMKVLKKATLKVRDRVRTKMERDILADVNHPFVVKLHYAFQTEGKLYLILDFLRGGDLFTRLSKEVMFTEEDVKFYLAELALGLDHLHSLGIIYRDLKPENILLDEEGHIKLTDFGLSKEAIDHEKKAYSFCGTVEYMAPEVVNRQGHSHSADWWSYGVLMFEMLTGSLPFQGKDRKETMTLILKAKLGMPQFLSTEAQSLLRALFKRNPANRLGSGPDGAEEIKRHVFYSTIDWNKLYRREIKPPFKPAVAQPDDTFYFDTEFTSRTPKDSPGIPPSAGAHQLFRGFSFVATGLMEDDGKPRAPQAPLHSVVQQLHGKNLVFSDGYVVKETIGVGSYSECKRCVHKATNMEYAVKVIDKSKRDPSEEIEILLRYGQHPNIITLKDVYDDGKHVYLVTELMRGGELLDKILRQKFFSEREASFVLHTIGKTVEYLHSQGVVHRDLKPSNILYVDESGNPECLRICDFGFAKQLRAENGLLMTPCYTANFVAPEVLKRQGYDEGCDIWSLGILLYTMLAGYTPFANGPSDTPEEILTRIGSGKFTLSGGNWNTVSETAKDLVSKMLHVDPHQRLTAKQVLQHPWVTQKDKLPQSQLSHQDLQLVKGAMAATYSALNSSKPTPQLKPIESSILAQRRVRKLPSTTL
Sequence of Rho-associated protein kinase 2 (Homo sapiens) (O75116 whole entry, looked up): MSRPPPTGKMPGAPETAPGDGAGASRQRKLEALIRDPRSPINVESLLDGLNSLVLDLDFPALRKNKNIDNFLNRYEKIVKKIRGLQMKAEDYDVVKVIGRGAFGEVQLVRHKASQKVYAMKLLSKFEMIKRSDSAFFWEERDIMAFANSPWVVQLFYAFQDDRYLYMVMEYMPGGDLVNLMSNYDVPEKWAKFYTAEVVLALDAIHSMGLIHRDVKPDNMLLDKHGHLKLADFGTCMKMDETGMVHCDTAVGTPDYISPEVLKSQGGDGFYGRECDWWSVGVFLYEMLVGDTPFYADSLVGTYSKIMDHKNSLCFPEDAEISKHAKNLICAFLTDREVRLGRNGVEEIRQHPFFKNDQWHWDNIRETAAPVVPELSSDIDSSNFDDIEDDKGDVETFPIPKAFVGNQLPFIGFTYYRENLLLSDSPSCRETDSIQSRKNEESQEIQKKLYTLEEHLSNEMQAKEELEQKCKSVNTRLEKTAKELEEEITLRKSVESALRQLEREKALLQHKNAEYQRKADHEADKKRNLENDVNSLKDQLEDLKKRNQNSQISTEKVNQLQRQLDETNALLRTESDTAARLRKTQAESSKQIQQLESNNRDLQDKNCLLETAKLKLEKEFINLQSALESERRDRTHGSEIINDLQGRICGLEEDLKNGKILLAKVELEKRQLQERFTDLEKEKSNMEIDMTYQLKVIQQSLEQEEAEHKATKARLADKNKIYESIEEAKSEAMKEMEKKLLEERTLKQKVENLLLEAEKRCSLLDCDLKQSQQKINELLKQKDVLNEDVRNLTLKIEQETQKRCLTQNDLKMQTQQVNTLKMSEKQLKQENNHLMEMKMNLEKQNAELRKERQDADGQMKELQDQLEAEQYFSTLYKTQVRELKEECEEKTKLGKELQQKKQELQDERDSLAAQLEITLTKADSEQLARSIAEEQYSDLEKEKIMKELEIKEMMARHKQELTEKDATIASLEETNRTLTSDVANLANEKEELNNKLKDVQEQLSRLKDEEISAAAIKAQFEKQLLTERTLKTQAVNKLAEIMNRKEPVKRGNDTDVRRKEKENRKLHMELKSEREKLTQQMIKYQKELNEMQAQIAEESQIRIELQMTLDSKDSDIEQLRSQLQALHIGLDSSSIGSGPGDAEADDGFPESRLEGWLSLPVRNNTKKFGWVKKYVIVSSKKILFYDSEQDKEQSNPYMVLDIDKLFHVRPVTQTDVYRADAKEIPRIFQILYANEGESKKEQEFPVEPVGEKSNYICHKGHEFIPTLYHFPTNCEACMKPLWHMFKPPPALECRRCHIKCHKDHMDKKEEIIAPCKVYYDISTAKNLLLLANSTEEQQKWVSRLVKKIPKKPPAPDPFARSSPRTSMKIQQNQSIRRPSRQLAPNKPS
Sequence of Ribosomal protein S6 kinase alpha-6 (Homo sapiens) (Q9UK32 whole entry): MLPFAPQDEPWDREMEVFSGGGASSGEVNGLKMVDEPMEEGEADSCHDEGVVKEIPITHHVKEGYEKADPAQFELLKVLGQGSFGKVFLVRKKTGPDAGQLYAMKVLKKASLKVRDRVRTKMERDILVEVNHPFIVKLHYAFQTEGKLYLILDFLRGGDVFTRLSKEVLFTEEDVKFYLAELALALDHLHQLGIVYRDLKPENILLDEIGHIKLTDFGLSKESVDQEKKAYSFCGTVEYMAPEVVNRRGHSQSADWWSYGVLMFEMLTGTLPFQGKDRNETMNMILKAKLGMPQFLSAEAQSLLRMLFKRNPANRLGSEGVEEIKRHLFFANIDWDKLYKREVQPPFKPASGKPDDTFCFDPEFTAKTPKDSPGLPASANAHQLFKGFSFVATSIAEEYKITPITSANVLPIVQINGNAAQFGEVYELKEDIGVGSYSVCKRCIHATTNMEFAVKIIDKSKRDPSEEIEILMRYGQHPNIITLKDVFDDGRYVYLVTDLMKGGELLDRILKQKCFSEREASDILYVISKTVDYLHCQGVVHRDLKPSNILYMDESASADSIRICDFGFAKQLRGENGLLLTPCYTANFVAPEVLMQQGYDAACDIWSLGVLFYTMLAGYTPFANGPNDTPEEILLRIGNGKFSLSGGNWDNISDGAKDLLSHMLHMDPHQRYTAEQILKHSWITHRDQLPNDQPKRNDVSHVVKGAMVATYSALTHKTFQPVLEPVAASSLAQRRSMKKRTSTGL
Sequence of Ribosomal protein S6 kinase alpha-3 (Homo sapiens) (P51812 whole entry): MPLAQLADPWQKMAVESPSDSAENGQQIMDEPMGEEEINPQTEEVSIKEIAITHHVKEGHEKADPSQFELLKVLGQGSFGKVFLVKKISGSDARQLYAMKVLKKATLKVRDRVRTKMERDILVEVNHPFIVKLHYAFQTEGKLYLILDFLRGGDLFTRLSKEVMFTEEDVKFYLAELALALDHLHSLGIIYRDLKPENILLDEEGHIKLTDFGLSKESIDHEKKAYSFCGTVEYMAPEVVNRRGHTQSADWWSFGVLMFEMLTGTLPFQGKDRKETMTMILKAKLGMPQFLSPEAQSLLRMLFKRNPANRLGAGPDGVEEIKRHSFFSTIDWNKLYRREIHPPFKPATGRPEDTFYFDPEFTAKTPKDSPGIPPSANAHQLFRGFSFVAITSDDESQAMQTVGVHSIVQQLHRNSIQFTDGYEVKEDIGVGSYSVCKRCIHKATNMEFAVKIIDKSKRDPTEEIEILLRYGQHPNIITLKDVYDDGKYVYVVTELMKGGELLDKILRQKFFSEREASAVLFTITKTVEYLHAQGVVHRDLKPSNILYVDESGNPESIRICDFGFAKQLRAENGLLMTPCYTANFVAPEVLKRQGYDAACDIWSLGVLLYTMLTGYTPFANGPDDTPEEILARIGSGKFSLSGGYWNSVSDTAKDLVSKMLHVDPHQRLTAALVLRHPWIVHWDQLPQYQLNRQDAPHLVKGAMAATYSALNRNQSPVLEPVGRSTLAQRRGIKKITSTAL
Sequence of Rho-associated protein kinase 1 (Homo sapiens) (Q13464 2-1354 limits assumed): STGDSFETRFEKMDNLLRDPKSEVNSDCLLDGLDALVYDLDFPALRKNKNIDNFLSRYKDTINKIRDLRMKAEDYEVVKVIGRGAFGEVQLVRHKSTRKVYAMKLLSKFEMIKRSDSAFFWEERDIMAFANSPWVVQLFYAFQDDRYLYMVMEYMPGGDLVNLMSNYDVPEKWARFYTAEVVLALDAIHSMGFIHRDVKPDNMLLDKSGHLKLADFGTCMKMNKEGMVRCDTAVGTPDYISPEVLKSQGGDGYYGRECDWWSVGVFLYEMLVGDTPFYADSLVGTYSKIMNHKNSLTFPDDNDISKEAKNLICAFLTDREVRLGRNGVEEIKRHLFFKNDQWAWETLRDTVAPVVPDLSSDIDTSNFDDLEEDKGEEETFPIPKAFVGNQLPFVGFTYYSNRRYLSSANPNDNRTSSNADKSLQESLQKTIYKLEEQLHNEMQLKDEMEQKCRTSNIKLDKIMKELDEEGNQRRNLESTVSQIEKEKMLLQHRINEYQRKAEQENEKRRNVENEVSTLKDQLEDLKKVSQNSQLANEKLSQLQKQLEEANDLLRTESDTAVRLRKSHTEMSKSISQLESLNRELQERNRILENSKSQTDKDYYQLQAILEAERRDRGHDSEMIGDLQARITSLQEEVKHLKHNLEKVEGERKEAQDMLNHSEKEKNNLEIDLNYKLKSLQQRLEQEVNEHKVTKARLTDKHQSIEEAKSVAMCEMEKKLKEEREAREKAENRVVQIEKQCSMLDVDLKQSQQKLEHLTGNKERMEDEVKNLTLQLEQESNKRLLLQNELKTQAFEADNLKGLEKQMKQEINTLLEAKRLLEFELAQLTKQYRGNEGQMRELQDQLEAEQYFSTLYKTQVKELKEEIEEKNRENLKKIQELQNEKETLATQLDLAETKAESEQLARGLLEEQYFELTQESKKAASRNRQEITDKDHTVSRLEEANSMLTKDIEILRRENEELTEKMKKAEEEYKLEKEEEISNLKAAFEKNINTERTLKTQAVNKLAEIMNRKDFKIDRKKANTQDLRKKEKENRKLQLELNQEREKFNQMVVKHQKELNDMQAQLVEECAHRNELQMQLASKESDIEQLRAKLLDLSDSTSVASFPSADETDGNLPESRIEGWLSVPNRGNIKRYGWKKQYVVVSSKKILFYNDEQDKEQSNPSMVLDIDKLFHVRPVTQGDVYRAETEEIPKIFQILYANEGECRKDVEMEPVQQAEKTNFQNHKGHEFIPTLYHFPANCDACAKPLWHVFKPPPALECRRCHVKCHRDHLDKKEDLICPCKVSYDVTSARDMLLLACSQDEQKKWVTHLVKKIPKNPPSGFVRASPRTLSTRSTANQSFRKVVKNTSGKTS

Usually inhibition stands for the change of the read-out against control, counted positive when it falls. For the molecule `O=C(O[C@H]1CN[C@H](C#Cc2cc3ncnc(Nc4ccc5c(ccn5Cc5cc(F)ccc5F)c4)c3s2)C1)N1CCOCC1`, the inhibition in [1] was determined as 3.4%; in test [2], 2.86%; in test [3], 5.23%; in test [4] it was 1.53%; in [5], 1.62%; in test [6] it was 0.96%. The inhibition in test [7] is 0.89%; in test [8] it was 3.56%; in [9], 2.57%; in test [10] it was 1.53%.

On to `O=C(O[C@H]1CN[C@H](C#Cc2cc3ncnc(Nc4ccc5c(cnn5Cc5ccccc5)c4)c3s2)C1)N1CCOCC1`, for which the inhibition in test [1] is -2.07%; in [2], -1.02%; in test [3], -1.36%; in test [4], -1.77%; in test [5] it was -0.14%; in test [6] it was 0.74%. Further, the inhibition in test [7] was 1.52%; in test [8], -0.5%; in test [9] it was -1.02%; in test [10], -1.39%.

Regarding `CN1CCC(C(=O)Nc2n[nH]c3nc(-c4ccc(O)cc4)c(Br)cc23)CC1`, the inhibition in [1] was 2.13% and -0.83%; in test [2], 3.65% and -0.14%; in test [3], 7.61% and 0.92%; in test [4], 2.66% and 0.77%; in [5], 5.58% and 0.84%; in [6], 2.78% and 0.04%. Besides, the inhibition was 6.6% and 1.92% in [7]; 3.56% and 2.99% in test [8]; 7.9% and 6.17% in test [9]; 2.77% and 0.98% in test [10].

With `N#Cc1cccc(Nc2ncc(-c3ccccc3)o2)c1`, the inhibition in test [1] was 0.71%; in test [2], 2%; in test [3], 6.5%; in test [4] it was 0.19%; in test [5], 3.79%; in [6] it was 0.02%. The inhibition is 1.64% in test [7], 1.14% in [8], 1.32% in test [9] and -0.19% in test [10].

As to `CN1CCN(Cc2ccc(-c3cc4ncnc(Nc5ccc(OCc6cccc(F)c6)c(Cl)c5)c4s3)o2)CC1`, the inhibition in test [1] is 2% and 0.89%; in test [2] it was 1.84% and 3.91%; in [3] it was 2.16% and 8.24%; in test [4] it was 0.86% and 2.44%; in [5] it was 3.31% and 6.74%; in test [6], 0.78% and 2.19%. For the same molecule, the inhibition in [7] was 4.15% and 7.1%; in test [8], 2.32% and 1.76%; in [9], 3.34% and 4.93%; in test [10], 1.22% and 1.16%.

On to `CN(c1ccc(NC(=O)NCCN2CCOCC2)cc1)c1ccnc(Nc2ccc(CS(C)(=O)=O)cc2)n1`, for which the inhibition in [1] turned out to be 8.01%; in [2], 4.87%; in test [3], 18.1%; in test [4], 1.1%; in test [5] it was 3.56%; in [6], 2.14%. Also, the inhibition in test [7] was determined as 2.69%; in test [8] it was 1.38%; in [9], 2.28%; in test [10], 1.79%.

Regarding `c1cnn2ncc(-c3ccnc(NCCCN4CCOCC4)n3)c2c1`, the inhibition in [1] was determined as 4.7%; in [2], 4.49%; in test [3] it was 4.16%; in test [4], 1.74%; in test [5] it was 4.45%; in test [6] it was 0.98%. The inhibition was 2.86% in test [7], 1.93% in test [8], 3.97% in test [9] and -0.14% in test [10].

On to `NS(=O)(=O)c1ccc(N/N=C2\C(=O)Nc3ccc(C(=O)NCc4ccncc4)cc32)cc1`, for which the inhibition was 5.11% in test [1]; 4.18% in test [2]; 15.1% in [3]; 1.77% in test [4]; 7.98% in [5]; 2.2% in test [6]. Also, the inhibition in test [7] was 6.7%; in [8], 1.92%; in test [9] it was 7.63%; in [10], 3.7%.

With `COc1cc2c(cc1Nc1nc(Nc3cccc(F)c3C(N)=O)c3cc[nH]c3n1)N(C(=O)CN1CCN(C(C)C)CC1)CC2`, the inhibition amounted to 0.34% in test [1]; 0.62% in test [2]; 2.82% in test [3]; 4.37% in test [4]; 20.1% in [5]; 2.2% in [6]. Further, the inhibition in test [7] was determined as 10.3%; in test [8], 1.68%; in [9], 2.89%; in test [10], 3.57%.

For the molecule `COc1ccc(-c2nn3ncccc3c2-c2ccnc(Nc3ccc(F)c(F)c3)n2)cc1`, the inhibition in test [1] turned out to be 1.15%; in [2], 3.85%; in [3] it was 6.06%; in test [4], 4.22%; in test [5], 7.89%; in test [6], 4.49%. Besides, the inhibition worked out at 7.14% in test [7], 2.96% in [8], 2.69% in test [9] and 1.78% in test [10].

In the case of `CC1=C(C(=O)Nc2ccc3[nH]nc(C)c3c2)C(c2ccc(C(F)(F)F)cc2)CC(=O)N1` (stereo not given), the inhibition is 89.8% in test [1]; 70.3% in [2]; 83.8% in test [3]; 2.72% in [4]; 11.3% in [5]; 1.64% in [6]. Also, the inhibition was found to be 17.2% in test [7], 1.77% in [8], 9.89% in test [9] and 3.48% in test [10].

As to `COc1ccccc1-c1cc(/C=C2\C(=O)Nc3ncc(Br)cc32)cc(Br)c1O`, the inhibition in [1] stood at 2.31%; in [2], 1.89%; in test [3], 2.15%; in test [4], 0.44%; in test [5], 0.08%; in test [6] it was 0.16%. Moreover, the inhibition in [7] is 1.15%; in [8] it was 1.52%; in [9], 3.85%; in test [10], -0.23%.

Consider `CCS(=O)(=O)c1ccc(OC)c(Nc2ncc(-c3cccc(F)c3)o2)c1`, for which the inhibition in test [1] came out at 2.95%; in [2] it was 3.63%; in test [3], 3.95%; in test [4] it was 2.84%; in test [5] it was 6.08%; in [6], 1.12%. In addition, the inhibition in test [7] was found to be 13.6%; in [8], 4.07%; in [9], 5.22%; in [10] it was 2.2%.

In the case of `CS(=O)(=O)CCNCc1ccc(-c2ccc3ncnc(Nc4ccc(OCc5ccccc5)cc4)c3c2)o1`, the inhibition in [1] was 1.69%; in test [2] it was 2.02%; in test [3], 2.23%; in [4] it was 2.15%; in test [5], 3.81%; in test [6], 2.27%. Also, the inhibition came to 2.78% in [7], 3.11% in [8], 4.28% in test [9] and 2.96% in test [10].

Turning to `CCn1c(-c2nonc2N)nc2cncc(C(=O)NCCNC)c21`, the inhibition turned out to be 91.6% in test [1]; 80.6% in [2]; 90.4% in [3]; 62.3% in [4]; 88.3% in test [5]; 54.5% in test [6]. Also, the inhibition was 78.7% in [7], 25.4% in test [8], 73.8% in test [9] and 9.72% in test [10].
